# Experimental data: PubChem BioAssay (NCATS)
# Results filed as inconclusive are left out. Unmarked numbers belong to inactive results. The source made the active and inactive calls. The call rests on the fitted dose curve; in most records, active means well fitted inhibition curve with a large enough effect; inconclusive means small, poorly fitted or top-dose-only effect; inactive means flat fitted curve, though single readings scatter.
# Columns and labels:
# [1] = test system: KB-3-1; test: Cytotoxic Profiling of Annotated Libraries Using Quantitative High-Throughput Screening (AID 1296008); conditions: Five cell lines viability, CellTiter-Glo ATP luminescence, 48-72 h; max response: stronger effect = lower value; further: nearly all actives have a fitted effect of over 60% in size
# Method in brief: (§1)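 Cells exposed to compounds for 48 or 72 hr at 37 degrees Celsius. Viability read as ATP-coupled luminescence with CellTiter-Glo after 10 min at room temperature.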
# [2] = test system: NIH3T3; test: as above; conditions: Five cell lines viability, CellTiter-Glo ATP luminescence, 48-72 h; max response: stronger effect = lower value
# Method in brief: as §1
# On the % scale 0 is the no-effect control and ±100 the full control effect; potency means the concentration at half of the fitted maximal effect.
smiles,measurement,setting,value
CCCCCCCCCCCCCCCC(=O)OCCC1CCN(CCCN2c3ccccc3Sc3ccc(S(=O)(=O)N(C)C)cc32)CC1,max response,[1],-4.82%
N#Cc1ccc(COc2ccc(-c3cccc4nc(NC(=O)C5CC5)nn34)cc2)cn1,max response,[1],-6.55%
same,Potency,[2],20.6 µM (active)
CCN(CC)CCOC(=O)c1ccc(N)cc1Cl,max response,[1],1.25%
C=C1C(=O)O[C@@H]2C[C@]3(C)[C@@H](CCC(C)O)[C@@H]3C[C@H]12 (stereo not given in full),outcome,[1],inactive
same,max response,[2],-15.1%
C=C1C(=O)OC2/C=C(\C)CC/C=C(\C)CC(OC(C)=O)C12 (stereo not given),max response,[1],3.33%
same,Potency,[2],23.1 µM (active)
CC(=O)O[C@@H]1[C@H](O[C@@H]2O[C@@H](CO)[C@H](O)[C@H]2O)[C@@H](O[C@@H]2O[C@@H](C)[C@H](O[C@@H]3OC[C@@H](O)[C@H](O)[C@H]3O)[C@@H](O)[C@H]2O)[C@H](OC(=O)[C@]23CCC(C)(C)C[C@H]2C2=CCC4[C@@]5(C)CC[C@H](O[C@@H]6O[C@H](C(=O)O)[C@@H](O)[C@H](O)[C@H]6O[C@@H]6O[C@H](CO)[C@H](O)[C@H](O)[C@H]6O)[C@@](C)(C=O)C5CC[C@@]4(C)[C@]2(C)C[C@H]3O)O[C@@H]1C (stereo not given in full),max response,[1],8.09%
same,max response,[2],-0.852%
Cc1ccc(S(=O)(=O)N2CCC[C@H]2c2ccc(F)cc2)cc1,max response,[1],-12.3%
same,max response,[2],-13.3%
Cc1cc2ncc(C(=O)NCC(C)(C)NCC(=O)N3CCC[C@H]3C#N)cn2n1,max response,[1],3.28%
C=C1C(=O)O[C@H]2C1CCC(C)=C1C(=O)C=C(C)[C@@]12O (stereo not given in full),max response,[1],-10.7%
same,max response,[2],-6.36%
